Bioassay records (PubChem)
Most compounds without a hit are left out; they make up all but 1.1% or so of the library.
A3G deaminase = APOBEC3G (human) deaminase inhibition. recombinant A3G, ssDNA deamination FAM/TAMRA fluorescence. inhibition, % at 20 µM. 330,000 tested, 0.28% active. AID 493012;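 active = inhibition of at least 40% at 20 µM, with no more than 30% in the related APOBEC3A deaminase screen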;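 note: plate controls were DMSO wells with A3G for no effect and wells lacking A3G enzyme for full effect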
Target sequence (Q9HC16 whole entry, looked up): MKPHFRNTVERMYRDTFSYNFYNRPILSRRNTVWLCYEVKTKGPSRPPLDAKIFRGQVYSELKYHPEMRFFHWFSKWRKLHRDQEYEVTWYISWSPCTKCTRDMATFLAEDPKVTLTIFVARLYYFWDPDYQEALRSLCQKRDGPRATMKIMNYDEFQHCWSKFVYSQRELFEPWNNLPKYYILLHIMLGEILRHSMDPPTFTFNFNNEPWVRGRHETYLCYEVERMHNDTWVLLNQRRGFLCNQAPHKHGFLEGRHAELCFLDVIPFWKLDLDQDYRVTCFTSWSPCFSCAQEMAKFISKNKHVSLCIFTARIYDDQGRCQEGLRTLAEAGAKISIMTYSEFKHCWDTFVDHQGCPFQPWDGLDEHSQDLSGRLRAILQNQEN
APOBEC3A inh = blocks human APOBEC3A ssDNA deamination | P31941 | recombinant A3A, FAM/TAMRA ssDNA deamination fluorescence | inhibition, % at 20 µM | 330,000 tested, 0.41% active | AID 493011;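 active = at least 40% inhibition at 20 µM here, with at most 30% in a related deaminase screen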;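 note: plate controls were A3A with DMSO for no effect and wells lacking A3A enzyme for full effect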
Target sequence (P31941 whole entry, looked up): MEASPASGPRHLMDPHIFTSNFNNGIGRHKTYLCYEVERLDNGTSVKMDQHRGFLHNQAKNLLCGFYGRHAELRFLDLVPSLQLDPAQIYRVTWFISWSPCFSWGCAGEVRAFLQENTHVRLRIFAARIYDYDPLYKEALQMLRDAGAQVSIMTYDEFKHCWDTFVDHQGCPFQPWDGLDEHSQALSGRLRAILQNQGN
A1 inh = inhibitors of the anti-apoptotic protein A1, read as caspase activation. MEF A1-2A-BIM cells, Caspase-Glo 3/7 luminescence, 3 h; percent of clofoctol response, vehicle zero. caspase activation, % (test concentration not listed). 330,000 tested, 0.066% active;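 active = over half of replicate activation scores above 10%, or exactly half above 10 with the replicate mean above 10; inconclusive = replicate mean below 10 yet half the replicates above 10; inactive = over half of replicates below 10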
beta cell repl = MIN6 beta-cell proliferation induction | MIN6 cells proliferation, ATPlite luminescence, 48 h; cells starved in 0.2% serum; 100% = growth in 10% serum | proliferation, % at 10 µM | 330,000 tested, 0.29% active;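 active = compounds whose signal lies at least 3.5 SD above the mean of all wells on their plate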;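 note: 0% = DMSO-treated cells in low-serum medium and 100% = 10% serum control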
APOBEC3G confirm = confirmation of human APOBEC3G DNA deaminase inhibitors; shares compounds with A3G deaminase; recombinant A3G ssDNA deaminase, UDG/FAM-TAMRA fluorescence; inhibition, % at 20 µM; 890 tested, 72% active;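 active = inhibition reaching a set limit in any replicate at 20 µM, the limit being 80% of the first screen's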
UDG ctr A3G = counter-screen for APOBEC3G inhibitors: E. coli UDG; shares compounds with A3G deaminase; UDG counterscreen, FAM/TAMRA oligo fluorescence; 710 tested, under 10 active; inhibition, % at 20 µM; AID 504715;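 active = compounds giving 40% or more inhibition at 20 µM in any one of the three replicates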;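 note: plate controls were DMSO wells with UDG and oligo for no effect and DMSO wells lacking both for full effect; inhibitors lower the FAM signal released by uracil excision and alkaline cleavage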
Numbers without * were called inactive.

`COc1ccc(CNS(=O)(=O)c2c(C(=O)N3CCCCC3)c(C)n(C)c2C)cc1` gave A3G deaminase -7, APOBEC3A inh -4, A1 inh -2 and beta cell repl -2.
`CCc1cc(=O)oc2c(C)c(OCC(=O)N3CCC(C(=O)O)CC3)ccc12` gave A3G deaminase -8, APOBEC3A inh -7, A1 inh 0 and beta cell repl -1.
For CN1CC(C(=O)Nc2ccc(F)c(Cl)c2)CC1=O (stereo not drawn) the results were A3G deaminase -8, APOBEC3A inh -8, A1 inh 0 and beta cell repl 1.
`COc1cc(-c2n[nH]c(=S)n2-c2ccc(C)cc2)cc(OC)c1OC` gave A3G deaminase 43*, APOBEC3A inh -5, A1 inh -1, beta cell repl -3, APOBEC3G confirm 68* and UDG ctr A3G -4.
O=C(COc1ccc(Br)cc1CNC1CCCC1)Nc1ccccc1 was read as A3G deaminase -5, APOBEC3A inh -7, A1 inh 2 and beta cell repl -7.
Screening NC(=O)CC1C(=O)N(c2ccc(Cl)cc2)C(=S)N1NC(=O)c1cccc(F)c1 (stereo not drawn) returned A3G deaminase 1, APOBEC3A inh -4, A1 inh 0 and beta cell repl 1.
Nc1nc(NCCc2ccccc2)nc(NCc2ccccc2)c1[N+](=O)[O-] was read as A3G deaminase -7, APOBEC3A inh -7, A1 inh -1 and beta cell repl -2.
Screening Cc1noc(C)c1C(=O)NNc1ccc(C(C)C)cc1 returned A3G deaminase 46*, APOBEC3A inh -2, A1 inh 0, beta cell repl -2, APOBEC3G confirm 15 and UDG ctr A3G -2.
Screening CCCCn1c(SCC(=O)c2ccc(O)cc2O)nc2cc(S(N)(=O)=O)ccc21 returned A3G deaminase -1, APOBEC3A inh -5, A1 inh 0 and beta cell repl 0.
Cc1cc(C)c2c(=O)n(CC(=O)N3CCC(Cc4ccccc4)CC3)sc2n1 was read as A3G deaminase 43*, APOBEC3A inh 2, beta cell repl -7 and APOBEC3G confirm 58*.
S=c1[nH]nc(-c2ccccn2)n1/N=C/c1ccccc1 was read as A3G deaminase 46*, APOBEC3A inh -3, A1 inh 0, beta cell repl 0, APOBEC3G confirm 78* and UDG ctr A3G -1.
O=C(NCc1ccc(F)cc1)c1ccc2c(c1)S(=O)(=O)c1ccccc1C2=O was read as A3G deaminase -8, APOBEC3A inh -2, A1 inh 0 and beta cell repl 8.
`CCOc1cc(/C=C2\CCCc3c2nc2ccccc2c3C(=O)O)ccc1OC` gave A3G deaminase 48*, APOBEC3A inh 21, A1 inh 0, beta cell repl 0 and APOBEC3G confirm 18.
Fc1ccc2nc(C(F)(F)F)cc(N3CCOCC3)c2c1 was read as A1 inh 0.
For Cc1nc2nc[nH]c2cc1Br the results were A3G deaminase -6, APOBEC3A inh -3, A1 inh 1 and beta cell repl 1.
Screening Cc1ccc(/C=N/n2c(-c3cccnc3)n[nH]c2=S)s1 returned A3G deaminase 55*, APOBEC3A inh -2, A1 inh 1, beta cell repl 0, APOBEC3G confirm 71* and UDG ctr A3G 2.
O=C(CSc1nnnn1-c1ccc(F)cc1F)Nc1ccccc1F was read as A3G deaminase 10, APOBEC3A inh -6, A1 inh -1 and beta cell repl -2.
Screening Nc1cc(S(=O)(=O)Nc2ccc(Cl)cc2)ccc1N1CCOCC1 returned A3G deaminase 46*, APOBEC3A inh 2, A1 inh -1, beta cell repl -5, APOBEC3G confirm 17* and UDG ctr A3G -4.
For COc1cccc(OC)c1OCCCNC1CCCC1 the results were A3G deaminase 1, APOBEC3A inh -8, A1 inh 1 and beta cell repl -4.
`S=c1[nH]nc(Cc2cccs2)n1-c1ccccc1` gave A3G deaminase 57*, APOBEC3A inh 1, A1 inh 1, beta cell repl -2, APOBEC3G confirm 59* and UDG ctr A3G -3.
Screening CC1(C)C(=O)Nc2ccccc2N1C(=O)COC(=O)c1cc(Cl)cc(Cl)c1 returned A3G deaminase 3, APOBEC3A inh 10, A1 inh 1 and beta cell repl -2.
O=C(Cc1ccccc1)NNC(=S)NC(=O)c1cccnc1 was read as A3G deaminase 43*, APOBEC3A inh -4, A1 inh 1, beta cell repl -1, APOBEC3G confirm 14 and UDG ctr A3G 1.
`Cc1ccc(N2CSC3=C(C#N)C(c4cccs4)CC(=O)N3C2)cc1` (stereo not drawn) gave A3G deaminase 45*, APOBEC3A inh 13, A1 inh 0, beta cell repl -5, APOBEC3G confirm 59* and UDG ctr A3G -2.
`CN1/C(=C\C=N\O)C(C)(C)c2ccccc21` gave A3G deaminase -1, APOBEC3A inh 2, A1 inh -1 and beta cell repl -4.
For CC(/C=N/n1c(-c2ccco2)n[nH]c1=S)=C\c1ccccc1 the results were A3G deaminase 12, APOBEC3A inh 0, A1 inh 0 and beta cell repl -1.
Screening OCC[C@H]1C[C@H](O)[C@@H](O)[C@]2(Cc3ccccc3CCO2)O1 returned A3G deaminase -3, APOBEC3A inh 4, A1 inh 0 and beta cell repl 2.
Screening CCOC(=O)C1CCCN(C(=O)CN2C(=O)NC(C)(c3ccc4ccccc4c3)C2=O)C1 (stereo not drawn) returned A3G deaminase -8, APOBEC3A inh 2, A1 inh -1 and beta cell repl 3.
`N#C/C(=C/c1cn(CC(=O)O)c2ccccc12)C(=O)Nc1ccccc1` gave A3G deaminase 9, APOBEC3A inh 2, A1 inh -1 and beta cell repl -4.
For CCC1CCc2c(sc(NC(=O)c3cnccn3)c2C(N)=O)C1 (stereo not drawn) the results were A3G deaminase 58*, APOBEC3A inh -2, A1 inh 1, beta cell repl -4, APOBEC3G confirm 22 and UDG ctr A3G 19.
`S=c1[nH]nc(COc2ccccc2)n1/N=C/c1cccnc1` gave A3G deaminase 56*, APOBEC3A inh -1, A1 inh 0, beta cell repl 0, APOBEC3G confirm 77* and UDG ctr A3G -3.
Screening CCOC(=O)C1=C(C)Nc2sc(C(=O)c3ccc(C)cc3)c(N)c2C1c1ccc(C(=O)OC)cc1 (stereo not drawn) returned A3G deaminase -10, APOBEC3A inh -2, A1 inh -1 and beta cell repl 0.
